These results are taken from the supplement of paper PMC9135407.

The experiment relates to primary human hepatic stellate cells (donor 1). Kind of experiment: scaled lipid accumulation score (0 = DMSO-like, 1 = nortriptyline-like); higher = stronger HSC inactivation (lipid re-accumulation), active = hit call of the paper. Particulars: 48 h.
Where [1] appears, read: library stock concentration: 1 mM.
The mark [2] stands for this setting: library stock concentration: 10 mM.
The mark [3] stands for this setting: library stock concentration: 3.33 mM.
The mark [4] stands for this setting: library stock concentration: 80 uM.
The mark [5] stands for this setting: library stock concentration: 400 uM.
Where [6] appears, read: library stock concentration: 2 mM.

Several values for one entry are separate records, joined by “and”; a condition that tells them apart may be missing. Equal values may be shown once. Where a name gives a salt, the structure may show the parent alone. Out of some 5,800 compounds screened, about 620 (11%) showed activity. The full list was thinned out, with actives kept by preference. A number with no mark means an inactive call.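 The calls were made as follows: active = score above a cut-off or among the top three wells of a plate; in these data no inactive exceeds 0.85.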 Some results are limits rather than exact numbers.

For `CC(C)(C)OC(=O)Nc1ccc(-c2cc(C(=O)NCCCCCCC(=O)NO)no2)cc1`, the “scaled lipid accumulation score” value under setting [1] is ≤ 0.
Take `CC(=O)OCC(=O)[C@@]1(O)CC[C@H]2[C@@H]3C[C@H](C)C4=CC(=O)C=C[C@]4(C)[C@H]3[C@@H](O)C[C@@]21C`: the “scaled lipid accumulation score” value under setting [2] is ≤ 0.
`CN1CCN(CCc2ccc(Cl)c(Cl)c2)CC1` [BD 1063 dihydrochloride]: under setting [2], the “scaled lipid accumulation score” value is 0.684.
On to `COc1ccc(CCN(C)CCc2ccc(OC)c(OC)c2)cc1OC` [YS-035 hydrochloride], for which the “scaled lipid accumulation score” value under setting [2] is 0.011 and 0.112.
Regarding `Br.Br.CN(CCc1ccc(Cl)c(Cl)c1)CCN1CCCC1` [BD 1008 dihydrobromide], the “scaled lipid accumulation score” value under setting [2] was 0.882 (active).
For the molecule `C[C@H](NCc1ccc(OCc2cccc(F)c2)cc1)C(N)=O` [Safinamide Mesylate], the “scaled lipid accumulation score” value by setting is: under setting [3], ≤ 0; under setting [2], ≤ 0.
Regarding `CC(C)OC(=O)CCC/C=C/C[C@H]1C(=O)C[C@@H](O)[C@@H]1/C=C/[C@@H](O)COc1cccc(C(F)(F)F)c1` [9-keto Fluprostenol isopropyl ester], under setting [1], the “scaled lipid accumulation score” value is ≤ 0.
On the same count and under the same terms, with `C=C1C[C@@H](O)[C@H](/C=C/[C@@H](O)C(C)(C)CCCC)[C@H]1C/C=C\CCCC(=O)O` [9-deoxy-9-methylene-16,16-dimethyl Prostaglandin E2] the figure was ≤ 0.
Consider `CCOC(=O)c1cnc2ccc(-c3cncc(NS(=O)(=O)c4ccccc4)c3)cn12` [listing 1 of 2 here], for which the “scaled lipid accumulation score” value under setting [2] is 0.915 (active).
With `CCOC(=O)c1cnc2ccc(-c3cncc(NS(=O)(=O)c4ccccc4)c3)cn12` [listing 2 of 2 here], the “scaled lipid accumulation score” value under setting [3] is 0.492.
For the molecule `CCCCC[C@H](O)/C=C/[C@H]1C(=O)C[C@H](O)[C@@H]1C/C=C\CCCC(=O)NCCO` [Prostaglandin D2 Ethanolamide], the “scaled lipid accumulation score” value under setting [1] was ≤ 0.
As to `CCC(C)C1OC2(CCC1C)CC1CC(CC=C(C)C(OC3CC(OC)C(OC4CC(OC)C(O)C(C)O4)C(C)O3)C(C)C=CC=C3COC4C(O)C(C)=CC(C(=O)O1)C34O)O2` (stereo unspecified) [Ivermectin], the “scaled lipid accumulation score” value under setting [3] is 0.007 and the “scaled lipid accumulation score” value under setting [2] was 0.198.
`CCC(=O)NC[C@H](Cc1ccc(OCCc2nc(-c3ccccc3)oc2C)cc1)N/C(C)=C\C(=O)c1ccc(C(F)(F)F)cc1`: the “scaled lipid accumulation score” value under setting [2] was ≤ -0.001.
Same read-out and setting: under `NC[C@H]1CC[C@H](C(=O)Oc2ccc(CCC(=O)O)cc2)CC1` stands ≤ 0.
With `COC(=O)N[C@@H](C)CNc1nccc(-c2cn(C(C)C)nc2-c2cc(Cl)cc(NS(C)(=O)=O)c2F)n1`, the “scaled lipid accumulation score” value under setting [3] is ≤ -0.009 and the “scaled lipid accumulation score” value under setting [2] is 0.655.
For the molecule `CNCCCC12CCC(c3ccccc31)c1ccccc12.Cl` [Maprotiline hydrochloride] [listing 1 of 2 here], the “scaled lipid accumulation score” value is 1.05 (active) (library stock concentration: 6.4 mM); 0.918 (active) and 1.23 (active) under setting [2].
For `CNCCCC12CCC(c3ccccc31)c1ccccc12.Cl` [Maprotiline hydrochloride] [listing 2 of 2 here], under setting [2], the “scaled lipid accumulation score” value is 1.59 (active).
On to `CNCCC[C@]12CC[C@H](c3ccccc31)c1ccccc12.Cl` [Maprotiline hydrochloride], for which the “scaled lipid accumulation score” value is 0.944 (active).
In the case of `CNCCCC12CCC(c3ccccc31)c1ccccc12.Cl` [Maprotiline HCl], under setting [2], the “scaled lipid accumulation score” value was 1.31 (active).
Consider `O=C(O)C1CCCNC1` (stereo unspecified), for which the “scaled lipid accumulation score” value is ≤ 0. The “scaled lipid accumulation score” value under setting [2] was 0.207.
For the molecule `CCCCC[C@@](C)(O)/C=C/[C@@H]1[C@@H](C/C=C\CCCC(=O)O)[C@@H](O)C[C@H]1O` [15(R)-15-methyl Prostaglandin F2.alpha.], the “scaled lipid accumulation score” value under setting [1] is ≤ 0.
Same read-out and setting: with `O=C(OCc1ccccc1)[C@H](O)c1ccccc1` [(R)-benzyl Mandelate] the figure was ≤ 0.
As for `C=C(C)[C@@H](CC=C(C)C)C[C@@]12C[C@@H](CC=C(C)C)C(C)(C)[C@@](CC=C(C)C)(C(=O)C(C(=O)c3ccc(O)c(O)c3)=C1O)C2=O` [Garcinol], the “scaled lipid accumulation score” value is ≤ 0 under setting [4], ≤ 0 under setting [5], ≤ 0 under setting [6] and ≤ 0 under setting [2].
With `C[C@@H](N)C1CCC(C(=O)Nc2ccncc2)CC1` (stereo partly specified), the “scaled lipid accumulation score” value under setting [3] was ≤ 0.
As to `O=C(O)CCCC[C@@H]1CCSS1` [Thioctic acid], the “scaled lipid accumulation score” value under setting [2] is ≤ -0.027.
In the case of `CC/C(=C\C(=N\O)C(N)=O)C(C)[N+](=O)[O-]` (stereo unspecified), the “scaled lipid accumulation score” value under setting [1] is ≤ 0.
As for `CC(C)CCC[C@@H](C)CCC[C@@H](C)CCCC(C)CC(=O)O` (stereo partly specified) [Phytanic Acid], the “scaled lipid accumulation score” value under setting [1] was 0.028.
As for `O=C(NCCS(=O)(=O)c1ccc(C(F)(F)F)cn1)c1ccc(Cl)cc1`, the “scaled lipid accumulation score” value by setting is: under setting [3], ≤ -0.009; under setting [2], ≤ 0.
With `Cc1nc(Nc2ncc(C(=O)Nc3c(C)cccc3Cl)s2)cc(N2CCN(CCO)CC2)n1` [listing 1 of 2 here], the “scaled lipid accumulation score” value by setting is: under setting [5], 0.775; under setting [2], 0.677.
For the molecule `Cc1nc(Nc2ncc(C(=O)Nc3c(C)cccc3Cl)s2)cc(N2CCN(CCO)CC2)n1` [listing 2 of 2 here], the “scaled lipid accumulation score” value was 1.18 (active) under setting [6] and 1.48 (active) under setting [2].
As to `C=CC(=O)Nc1cccc(Sc2nc(Nc3ccc(N4CCN(C)CC4)cc3)ncc2Cl)c1`, the “scaled lipid accumulation score” value was ≤ 0 under setting [3] and 0.466 under setting [2].
As for `Cc1nc(Nc2ncc(C(=O)Nc3c(C)cccc3Cl)s2)cc(N2CCN(CCO)CC2)n1` [Dasatinib], the “scaled lipid accumulation score” value under setting [4] is ≤ 0; the “scaled lipid accumulation score” value under setting [5] was 0.238; the “scaled lipid accumulation score” value under setting [6] is 0.602; the “scaled lipid accumulation score” value under setting [3] is 0.43; the “scaled lipid accumulation score” value under setting [2] was 0.646 and 0.707.
With `O=S(=O)(c1ccccc1)N(CC(F)(F)F)c1ccc(C(O)(C(F)(F)F)C(F)(F)F)cc1`, the “scaled lipid accumulation score” value under setting [1] is 0.1; the “scaled lipid accumulation score” value under setting [3] is 0.164; the “scaled lipid accumulation score” value under setting [2] was 0.741 and 0.112.
On to `CN1CCCC(CC2c3ccccc3Sc3ccccc32)C1.Cl.O` (stereo unspecified) [Metixene hydrochloride], for which the “scaled lipid accumulation score” value is 1.12 (active).
As for `CN1CCN(C2Cc3ccccc3Sc3ccc(Cl)cc32)CC1` (stereo unspecified), the “scaled lipid accumulation score” value under setting [2] was 0.378.
The same measure, in the same setting: with `N#Cc1ccc2c(c1)N(CCCN1CCC(O)CC1)c1ccccc1S2` [Periciazine] the figure was 0.107.
Take `C[C@@H](O)CCC[C@@H](O)/C=C/[C@H]1C(O)CC(O)C1CCCCCCC(=O)O` (stereo partly drawn) [15(R),19(R)-hydroxy Prostaglandin F1.alpha.]: the “scaled lipid accumulation score” value under setting [1] is ≤ 0.
Take `CCc1c2c(nc3ccc(OC(=O)N4CCC(N5CCCCC5)CC4)cc13)-c1cc3c(c(=O)n1C2)COC(=O)[C@]3(O)CC` [Irinotecan hydrochloride]: under setting [2], the “scaled lipid accumulation score” value was 0.299.
Take `CC[C@@]1(O)C(=O)OCc2c1cc1n(c2=O)Cc2cc3c(CN(C)C)c(O)ccc3nc2-1` [Topotecan hydrochloride hydrate]: the “scaled lipid accumulation score” value under setting [2] is ≤ -0.055.
Consider `CCc1c2c(nc3ccc(O)cc13)-c1cc3c(c(=O)n1C2)COC(=O)[C@]3(O)CC`, for which the “scaled lipid accumulation score” value by setting is: under setting [3], ≤ 0; under setting [2], 0.297 and ≤ -0.001.
As for `CCc1c2c(nc3ccc(OC(=O)N4CCC(N5CCCCC5)CC4)cc13)-c1cc3c(c(=O)n1C2)COC(=O)[C@]3(O)CC` [Irinotecan], the “scaled lipid accumulation score” value runs as follows: under setting [3], 0.151; under setting [2], 0.025.
In the case of `CC[C@@]1(O)C(=O)OCc2c1cc1n(c2=O)Cc2cc3c(CN(C)C)c(O)ccc3nc2-1` [Topotecan], the “scaled lipid accumulation score” value (library stock concentration: 4.7 mM) was ≤ 0.
For `CC[C@@]1(O)C(=O)OCc2c1cc1n(c2=O)Cc2cc3c(CN(C)C)c(O)ccc3nc2-1` [Topotecan hydrochloride], the “scaled lipid accumulation score” value by setting is: (library stock concentration: 4.4 mM) 0.131; under setting [2], 0.196.
In the case of `CCc1c2c(nc3ccc(OC(=O)N4CCC(N5CCCCC5)CC4)cc13)-c1cc3c(c(=O)n1C2)COC(=O)[C@]3(O)CC` [Irinotecan HCl Trihydrate], the “scaled lipid accumulation score” value is, setting by setting: under setting [3], ≤ 0; under setting [2], 0.228.
For the molecule `CCc1c2c(nc3ccc(OC(=O)N4CCC(N5CCCCC5)CC4)cc13)-c1cc3c(c(=O)n1C2)COC(=O)[C@]3(O)CC`, under setting [2], the “scaled lipid accumulation score” value is 0.226.
As to `CC[C@@]1(O)C(=O)OCc2c1cc1n(c2=O)Cc2cc3c(CN(C)C)c(O)ccc3nc2-1` [Topotecan HCl], the “scaled lipid accumulation score” value reads like this: under setting [3], ≤ 0; under setting [2], ≤ 0.
Turning to `CC[C@@]1(O)C(=O)OCc2c1cc1n(c2=O)Cc2cc3c(CN(C)C)c(O)ccc3nc2-1`, the “scaled lipid accumulation score” value under setting [2] is ≤ 0.
Still for that read-out and setting: with `CCc1c2c(nc3ccc(OC(=O)N4CCC(N5CCCCC5)CC4)cc13)-c1cc3c(c(=O)n1C2)COC(=O)[C@]3(O)CC` [IRINOTECAN HCl )trihydrate)] the figure was 1.1 (active).
Regarding `N=C(N)N` [Guanidine HCl], the “scaled lipid accumulation score” value is ≤ 0 under setting [3] and ≤ -0.001 under setting [2].
For the molecule `N=C(N)N`, the “scaled lipid accumulation score” value under setting [2] was ≤ 0.
For the molecule `CCCCC[C@H](O)/C=C/[C@H]1OC(O)C[C@H](O)[C@@H]1CCCCCCC(=O)O` (stereo partly specified) [Thromboxane B1], the “scaled lipid accumulation score” value under setting [1] is 0.131.
Regarding `C#CCCCCCCCCCCCC(O)CC(O)CO` (stereo unspecified) [Avocadyne], the “scaled lipid accumulation score” value under setting [2] is 0.005.
Consider `Cc1cccc(C(=O)NCN2CCN(c3ccccc3C#N)CC2)c1` [PD 168,077 maleate], for which the “scaled lipid accumulation score” value under setting [2] was ≤ 0.
As for `COc1ccccc1N1CCN(CCCNc2c(C)c(=O)n(C)c(=O)n2C)CC1` [Urapidil, 5-Methyl-], the “scaled lipid accumulation score” value under setting [2] was ≤ 0.
The same measure, in the same setting: with `COc1ccccc1N1CCN(CCCCNC(=O)c2ccc(-c3ccc(C(C)=O)cc3)cc2)CC1` the figure was 0.934 (active).
As for `COc1ccccc1N1CCN(CCCCNC(=O)c2ccc3ccccc3c2)CC1` [listing 1 of 2 here], the “scaled lipid accumulation score” value was 0.307.
As for `COc1cccc(C(=O)NCCN2CCN(c3ccc(Cl)cc3)CC2)c1`, under setting [2], the “scaled lipid accumulation score” value was 0.314.
On to `COc1ccccc1N1CCN(CCCNc2cc(=O)n(C)c(=O)n2C)CC1`, for which the “scaled lipid accumulation score” value under setting [2] is ≤ 0.
Same read-out and setting: under `COc1ccccc1N1CCN(CCCNc2cc(=O)n(C)c(=O)n2C)CC1` [Urapidil] stands ≤ -0.027.
Take `COc1ccccc1N1CCN(CCCNc2cc(=O)n(C)c(=O)n2C)CC1` [Urapidil hydrochloride]: the “scaled lipid accumulation score” value is ≤ 0. Moreover, the “scaled lipid accumulation score” value under setting [2] is ≤ 0 and 0.02.
For the molecule `COc1ccc2cccc(N3CCN(CCNC(=O)c4ccc(F)cc4)CC3)c2c1`, under setting [2], the “scaled lipid accumulation score” value was 0.585.
Take `COc1ccccc1N1CCN(CCCCNC(=O)c2ccc3ccccc3c2)CC1` [listing 2 of 2 here]: the “scaled lipid accumulation score” value under setting [2] was 1.01 (active).
Still for that read-out and setting: with `Cc1cccc(C(=O)NCN2CCN(c3ccccc3C#N)CC2)c1` the figure was 0.009.
As for `COc1ccccc1N1CCN(CCCNc2cc(=O)n(C)c(=O)n2C)CC1` [Urapidil HCl], the “scaled lipid accumulation score” value reads like this: under setting [3], ≤ 0; under setting [2], ≤ 0.
For `Cl.O=C(NCCCCN1CCN(c2cccc(Cl)c2Cl)CC1)c1ccc2c(c1)Cc1ccccc1-2`, the “scaled lipid accumulation score” value under setting [2] was 0.884 (active).
